Only some compounds are listed: those with a hit (about 0.83% of all), similar ones and a draw of the others.
NCOA1 inh = inhibitors of human steroid receptor coactivator 1 (SRC1). HEK293 GAL4-SRC1 luciferase reporter, luminescence. inhibition, % at 3.6 µM. 360,000 compounds, 0.12% hits. AID 588354;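 active = inhibition above the campaign mean plus 3 SD, with each screening campaign given its own cutoff, cut at about 60% in these data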;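 note: 0% = DMSO treated cells and 100% = gossypol at 36 µM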
SRC3 inh = inhibits human SRC3 coactivator; Q9Y6Q9; HEK293 GAL4-SRC3 luciferase reporter, luminescence; inhibition, % at 3.6 µM; 360,000 compounds, 0.17% hits; AID 588352;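 active = inhibition above a per-campaign cutoff, the mean of all compounds plus 3 SD, cut at about 60% in these data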;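 note: 0% = DMSO-treated cells and 100% = gossypol-treated cells at 36 µM; higher means less SRC3-driven luciferase light from the GAL4 reporter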
NCOA2 inhibitor = human SRC2 (NCOA2) inhibition. Q15596. HEK293 GAL4-SRC2 luciferase reporter, luminescence. inhibition, % at 9 µM. 370,000 compounds, 0.17% hits;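 active = inhibition above the mean inhibition of all tested compounds plus 3 SD, set per campaign, cut at about 52% in these data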;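 note: 0% = DMSO treated cells and 100% = cells given Gossypol at 36 µM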
Gli-Sufu block = blocks Gli-Sufu signaling in a luciferase reporter | inhibition, % at 5 µM | AID 588413 | 340,000 compounds, 0.74% hits | Sufu-KO-LIGHT fibroblasts, Gli luciferase reporter luminescence;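 active = inhibition above about 55%, limit read from the data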;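 note: 0% = DMSO-treated cells and 100% = wells with medium but no cells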
LRH-1 inv ag = inverse agonists of human LRH-1 (NR5A2); AID 602396; inhibition, % at 3.6 µM; HEK293T StAR-luciferase reporter, LRH-1 transfected, 24 h; O00482; 360,000 compounds, 0.13% hits;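 active = inhibition above the mean inhibition of all tested compounds plus 3 SD, cut at about 73% in these data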;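 note: 0% = DMSO wells and 100% = reporter-only cells lacking LRH-1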
* hit, by the source's call; nt = no result shown.

SMILES | NCOA1 inh | SRC3 inh | NCOA2 inhibitor | Gli-Sufu block | LRH-1 inv ag
CN(C)c1ccc(C=c2c3ccccc3n3c2cc(-c2ccccc2)[n+]3C)cc1 | 65* | 83* | -29 | 86* | 91*
COC(=O)C[C@@H]1CC[C@H]2[C@@H](COc3ccc(NC(=O)c4ccc(C(F)(F)F)cc4)cc3C(=O)N2C)O1 | nt | nt | 10 | nt | nt
CCCC(=O)Nc1sc2c(c1C#N)CCCCC2 | -70 | -60 | -62 | -8 | -95
c1ccc(CCNc2ccnc3cc4ccccc4cc23)cc1 | -1 | -7 | -18 | 83* | 1
COC(=O)[C@]12C[C@H](CC(=O)NCc3cccs3)C(=O)N(CCc3ccc(OC)c(OC)c3)C1=C[C@H](C1CCCC1)O[C@@H]2C | nt | nt | -33 | nt | nt
COC(=O)[C@]12C[C@H](CC(=O)NCc3ccc(C)o3)C(=O)N(Cc3cccc4ccccc34)C1=C[C@H](C(C)C)O[C@@H]2C1CC1 | nt | nt | 16 | nt | nt
O=C(Cc1ccccc1)NCCS(=O)(=O)N1CCN(c2ccccc2)CC1 | -7 | -6 | 7 | -4 | -19
CN(C)c1ccc(CNc2ncnc3sccc23)cc1 | 25 | 12 | 19 | 63* | 47
COC(=O)[C@H](CC(C)C)N1Cc2nnn(CC3CCCCC3)c2-c2ccccc2S1(=O)=O | nt | nt | 4 | nt | nt
CCOc1ccc(-n2c(SCC(=O)Nc3ccccc3-c3ccccc3)nnc2-c2ccncc2)cc1 | nt | nt | -1 | nt | nt
Cn1cccc1C(=O)N1CCN(S(=O)(=O)c2ccc(F)cc2)CC1 | nt | nt | -17 | nt | nt
CCN(CC)c1ccc(/C=C/c2cccc[n+]2C)c(OC)c1 | 58 | 61 | 4 | 89* | 82*
Cc1ccc(C2=[N+]([O-])C3(CCCCC3=O)N(O)C2(C)C)cc1 (stereo not drawn) | 4 | -2 | 78* | 9 | 8
CCCN(CCC)C1=CC(=[N+]2CCCC2)CC(C)(C)C1 | 61* | 55 | 39 | 82* | 72
Oc1ccc(N=Nc2ccc3c(c2)OCCO3)c2ncccc12 | 50 | 44 | 57* | 40 | 15
C1=C(CCNc2ncnc3c2[nH]c2ccccc23)CCCC1 | -8 | 14 | 2 | 78* | 43
CCOCC(=O)NC1CCc2cc(OC)c(OC)c(OC)c2-c2ccc(SC)c(=O)cc21 (stereo not drawn) | -5 | 21 | 11 | 48 | 14
O=C(C=P(c1ccccc1)(c1ccccc1)c1ccccc1)c1ccccc1-c1ccccc1C(=O)C=P(c1ccccc1)(c1ccccc1)c1ccccc1 | 59 | 62* | 8 | 86* | 94*
CCN(CC)c1ccc(N)cc1 | -7 | 2 | nt | 61* | 20
CNc1cc(-c2ccc(OC)c(OC)c2)ncn1 | -49 | -104 | -99 | nt | -72
CCCNC(=O)C[C@H]1CC[C@H]2[C@@H](COc3ccc(NC(=O)c4cncs4)cc3C(=O)N2C)O1 | nt | nt | -26 | nt | nt
CCOC(=O)C1(Cc2ccc(Cl)cc2)CCN(C(C)Cc2ccc(O)c(OC)c2)CC1 (stereo not drawn) | -11 | 11 | 34 | 72* | 17
COc1ccc(N(C(=O)CCl)C(C(=O)NCCc2ccccc2)c2cccs2)cc1 (stereo not drawn) | 3 | 71* | 47 | 95* | -18
CCOc1ccc(C(=O)C(CCC(CN(C)C)C(=O)c2ccc(OCC)cc2)CN(C)C)cc1 (stereo not drawn) | 6 | 41 | 52 | 42 | 88*
COC(=O)[C@]12C[C@H](CC(=O)NCCc3ccccc3OC)C(=O)N(Cc3ccco3)C1=C[C@H](C(C)(C)C)O[C@@H]2C | nt | nt | 26 | nt | nt
SMILES | NCOA1 inh | SRC3 inh | NCOA2 inhibitor | Gli-Sufu block | LRH-1 inv ag
CC(=O)Nc1ccc(C(CCCc2ccccc2)C2=CCCCC2)cc1 (stereo not drawn) | nt | nt | 14 | nt | nt
CC1Cc2ccccc2N1c1ncnc(N)c1[N+](=O)[O-] (stereo not drawn) | 66* | 64* | 72* | -12 | 41
COc1cccc2c1C(=O)c1c(O)c3c(c(O)c1C2=O)C[C@@](O)(C(=O)CO)C[C@@H]3O[C@H]1C[C@H](N)[C@H](O)[C@H](C)O1 | -38 | 55 | -270 | 53 | 98*
O=C(NCc1ccccc1)OCCN1C(=O)CCC12CCC(c1ccc(Cl)cc1)CC2 (stereo not drawn) | nt | nt | 32 | nt | nt
CC1(C)CC(=O)C=C(Nc2ccccc2NC(=O)c2cccc(F)c2F)C1 | nt | nt | -9 | nt | nt
Cc1ncoc1C(=O)N1CCCC(C(=O)c2cccc3ccccc23)C1 (stereo not drawn) | -28 | 17 | 5 | 6 | -12
COc1ccc(/C=C2\CC3(OC(=O)c4ccc(F)cc4)CCCN2C3)cc1 (stereo not drawn) | nt | nt | 2 | nt | nt

Screens as filed in PubChem.
